Experimental findings from PubChem BioAssay (NCI) are described below.

SMILES strings stand for the structures. Compounds without any hit were thinned out: in the full panel of roughly 79,000, 15% have a hit. Activity calls are given as the source filed them. Cut-off read from the data, not from the text of the source: active = growth inhibition above about 70%; inactive = the rest.

The first assay is described as follows: NCI Yeast Anticancer Drug Screen. Data for the sgs1 mgt1 strain (AID 161).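 Note: 0% = growth of cultures given vehicle only.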 The conditions noted are these: S. cerevisiae sgs1 mgt1 strain, at 50.0 µM, stronger effect = higher value. In short, it runs like this:
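Growth of a repair-deficient yeast mutant was monitored after compound treatment and expressed as inhibition relative to vehicle-treated cultures.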
For `CC(=O)CCCCCCCCCCCCCC(C)=O`, the growth inhibition is -21.1% (inactive).
Consider `CC(C)CCC(=O)C(C)C`, for which the growth inhibition is 13.2% (inactive).
Take `CCC(=O)OCCCCCCOC(=O)CC`: the growth inhibition is 12.5% (inactive).
`CCC(=O)Cc1ccc(OC)c(OC)c1`: the growth inhibition was 19.6% (inactive).
`NC(=O)NC(=O)NCc1ccccc1`: the growth inhibition was -12.8% (inactive).
Turning to `CC(O)CN1CNC(=S)NC1` (stereo not given), the growth inhibition is -3.55% (inactive).
On the same count and under the same terms, then `COC(=O)C1(C2(C(=O)OC)NC(C)=C(c3ccccc3)C(=O)O2)NC(C)=C(c2ccccc2)C(=O)O1` (stereo not given), with -6.95% (inactive); and `c1ccc2c3c(ccc2c1)OCCOCCOc1ccc2ccccc2c1-3`, with 76.5% (active).
On to `CN(c1ncc(Cc2cnc(N(C)C3CCN(Cc4ccccc4)CC3)nc2)cn1)C1CCN(Cc2ccccc2)CC1`, for which the growth inhibition was -12.8% (inactive).
Consider `O=c1[nH]c(Nc2ccc(F)c(Cl)c2)nc2nc[nH]c12`, for which the growth inhibition was 4.6% (inactive).
In the case of `Cc1cc(O)cc(C)c1Cl`, the growth inhibition was 5.95% (inactive).
As to `O=C(O)C(Cc1c[nH]c2ccccc12)N1C(=O)c2ccccc2C1=O` (stereo not given), the growth inhibition is -8.15% (inactive).
The same measure, in the same setting: then `Cn1c(O)c(C=Nc2ccccc2Cl)c(=O)n(C)c1=O`, with -9.7% (inactive); and `Cc1cccc(-c2nc(N)nc(N)n2)c1`, with -1.05% (inactive); and `CCCCN(CCCC)CC(CC)N(CCCC)CCCC` (stereo not given), with -5.7% (inactive).
As to `CCOC(=O)CCCN1CCC=C(C#N)C1`, the growth inhibition is 6.7% (inactive).
`CC1=CN(c2ccccc2)S2=C1c1sc3c(c1N2c1ccc(Br)cc1)CCCC3` (stereo not given): the growth inhibition is -27.5% (inactive).
On to `CC(=O)c1ccc(O)c(CN(C2CCCCC2)C2CCCCC2)c1O`, for which the growth inhibition was -36.1% (inactive).
As to `O=C(CC(=O)Nc1ccccc1)NNC(Sc1ccccc1)c1cc(N=Nc2ccc(Br)cc2)ccc1O` (stereo not given), the growth inhibition is 11.2% (inactive).
Same read-out and setting: then `CCCC#CCN(C(C)C)C(C)C`, with -6.35% (inactive).
On the same count and under the same terms, as for `O=C(NNC(=O)c1ccc2ccccc2n1)c1ccc2ccccc2n1`, the figure is 12.3% (inactive); as for `O=C(O)c1ccc(-n2cnc3c(=O)[nH]cnc32)cc1`, -13.3% (inactive).
Take `O=C(COc1ccccc1[N+](=O)[O-])Nc1cccnc1`: the growth inhibition was -12.3% (inactive).
In the case of `Cc1cc(C)c2c(c1)Nc1ccccc1P2c1ccccc1` (stereo not given), the growth inhibition is 48.2% (inactive).
Turning to `COc1ccc(NC(=O)Nc2ccc(SC)cc2)c(Cl)c1`, the growth inhibition was -2.8% (inactive).
Regarding `Cc1ccc(S(=O)(=O)C(Sc2ccccc2)=S=NC(C)(C)C)cc1`, the growth inhibition is 89.3% (active).
Regarding `CCC(CO)(CO)CBr`, the growth inhibition is 0.6% (inactive).
With `O=S(=O)(Oc1ccc(Cl)cc1)c1cccc(S(=O)(=O)Oc2ccc(Cl)cc2)c1`, the growth inhibition is -2.65% (inactive).
Regarding `CCCCC(=O)CCCCCCCCC(=O)CCCC`, the growth inhibition is -19.8% (inactive).
Take `O=C(O)CNCc1ccc(F)cc1`: the growth inhibition was -14.7% (inactive).
In the case of `Cc1ccc(S(=O)(=O)OC2C(CI)OCOC(CI)C2OS(=O)(=O)c2ccc(C)cc2)cc1` (stereo not given), the growth inhibition was -6.3% (inactive).
With `N#C/C(=C\c1c2ccccc2c(Cl)c2ccccc12)C(N)=S`, the growth inhibition is 45.1% (inactive).
`COC(=O)C1(CC(=O)c2ccncc2)NC(=S)NC(=O)C1C#N` (stereo not given): the growth inhibition is -19.1% (inactive).
Still for that read-out and setting: as for `Cc1cccc(Cl)c1OCC(=O)Nc1ccccc1`, the figure is 20.8% (inactive).
As to `CN(C)c1nc(OC2C(C3COC(C)(C)O3)OC3OC(C)(C)OC32)nc(N(C)C)n1` (stereo not given), the growth inhibition is 9.65% (inactive).
Still for that read-out and setting: then `O=C(CCCCCCC(=O)C[N+]12CCC(CC1)C(O)C2)C[N+]12CCC(CC1)C(O)C2` (stereo not given), with 21.1% (inactive).
For the molecule `O=c1c2ccccc2c(=O)c2c1ccc1[nH]c3ccccc3sc12`, the growth inhibition is 7.6% (inactive).
The same measure, in the same setting: then `Cc1ccc(S(=O)(=O)NC(=O)NC23CC4CC(CC(F)(C4)C2)C3)cc1`, with -13.6% (inactive).
For `Cc1[nH]c(=O)nc(CC(O)(c2ccccc2)c2ccccc2)c1-c1ccccc1`, the growth inhibition was -22% (inactive).
With `CC(C)C(Nc1ncnc2nc[nH]c12)C(=O)O` (stereo not given), the growth inhibition was -6.65% (inactive).

Another assay is described as follows: NCI Yeast Anticancer Drug Screen. Data for the cln2 rad14 strain (AID 165).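 Note: 0% = growth equal to vehicle treated cultures.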 Conditions: S. cerevisiae cln2 rad14 strain, at 50.0 µM, stronger effect = higher value. In short, it runs like this:
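Readout is yeast growth inhibition versus vehicle-treated controls, using a strain with cln2 and rad14 alterations exposed to compound.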
Turning to `CC(=O)CCCCCCCCCCCCCC(C)=O`, the growth inhibition was -10.8% (inactive).
For the molecule `CC(C)CCC(=O)C(C)C`, the growth inhibition was 11.5% (inactive).
`CCC(=O)OCCCCCCOC(=O)CC`: the growth inhibition was -15% (inactive).
As to `CCC(=O)Cc1ccc(OC)c(OC)c1`, the growth inhibition is 7.3% (inactive).
Consider `NC(=O)NC(=O)NCc1ccccc1`, for which the growth inhibition was -7.65% (inactive).
The same measure, in the same setting: then `CC(O)CN1CNC(=S)NC1` (stereo not given), with 8.75% (inactive); and `COC(=O)C1(C2(C(=O)OC)NC(C)=C(c3ccccc3)C(=O)O2)NC(C)=C(c2ccccc2)C(=O)O1` (stereo not given), with 8.3% (inactive); and `c1ccc2c3c(ccc2c1)OCCOCCOc1ccc2ccccc2c1-3`, with 8.5% (inactive).
In the case of `CN(c1ncc(Cc2cnc(N(C)C3CCN(Cc4ccccc4)CC3)nc2)cn1)C1CCN(Cc2ccccc2)CC1`, the growth inhibition is -7.95% (inactive).
Turning to `O=c1[nH]c(Nc2ccc(F)c(Cl)c2)nc2nc[nH]c12`, the growth inhibition is -4.75% (inactive).
Take `Cc1cc(O)cc(C)c1Cl`: the growth inhibition was -21.2% (inactive).
On the same count and under the same terms, then `O=C(O)C(Cc1c[nH]c2ccccc12)N1C(=O)c2ccccc2C1=O` (stereo not given), with -12.3% (inactive); and `Cn1c(O)c(C=Nc2ccccc2Cl)c(=O)n(C)c1=O`, with -38.6% (inactive); and `Cc1cccc(-c2nc(N)nc(N)n2)c1`, with 18.6% (inactive).
In the case of `CCCCN(CCCC)CC(CC)N(CCCC)CCCC` (stereo not given), the growth inhibition is -38.6% (inactive).
With `CCOC(=O)CCCN1CCC=C(C#N)C1`, the growth inhibition is -7.7% (inactive).
On to `CC1=CN(c2ccccc2)S2=C1c1sc3c(c1N2c1ccc(Br)cc1)CCCC3` (stereo not given), for which the growth inhibition is 14.4% (inactive).
As for `CC(=O)c1ccc(O)c(CN(C2CCCCC2)C2CCCCC2)c1O`, the growth inhibition was 12.4% (inactive).
Turning to `O=C(CC(=O)Nc1ccccc1)NNC(Sc1ccccc1)c1cc(N=Nc2ccc(Br)cc2)ccc1O` (stereo not given), the growth inhibition is -10% (inactive).
`CCCC#CCN(C(C)C)C(C)C`: the growth inhibition is 29.2% (inactive).
For the molecule `O=C(NNC(=O)c1ccc2ccccc2n1)c1ccc2ccccc2n1`, the growth inhibition was 9.8% (inactive).
Take `O=C(O)c1ccc(-n2cnc3c(=O)[nH]cnc32)cc1`: the growth inhibition was -9.45% (inactive).
With `O=C(COc1ccccc1[N+](=O)[O-])Nc1cccnc1`, the growth inhibition was -9.25% (inactive).
Consider `Cc1cc(C)c2c(c1)Nc1ccccc1P2c1ccccc1` (stereo not given), for which the growth inhibition was 31.1% (inactive).
As for `COc1ccc(NC(=O)Nc2ccc(SC)cc2)c(Cl)c1`, the growth inhibition was -13.9% (inactive).
In the case of `Cc1ccc(S(=O)(=O)C(Sc2ccccc2)=S=NC(C)(C)C)cc1`, the growth inhibition was 53.4% (inactive).
Regarding `CCC(CO)(CO)CBr`, the growth inhibition is -14.7% (inactive).
In the case of `O=S(=O)(Oc1ccc(Cl)cc1)c1cccc(S(=O)(=O)Oc2ccc(Cl)cc2)c1`, the growth inhibition is -5.55% (inactive).
Consider `CCCCC(=O)CCCCCCCCC(=O)CCCC`, for which the growth inhibition was -31.2% (inactive).
With `O=C(O)CNCc1ccc(F)cc1`, the growth inhibition is -74.4% (inactive).
Consider `Cc1ccc(S(=O)(=O)OC2C(CI)OCOC(CI)C2OS(=O)(=O)c2ccc(C)cc2)cc1` (stereo not given), for which the growth inhibition was -20.4% (inactive).
In the case of `N#C/C(=C\c1c2ccccc2c(Cl)c2ccccc12)C(N)=S`, the growth inhibition was 7.55% (inactive).
As to `COC(=O)C1(CC(=O)c2ccncc2)NC(=S)NC(=O)C1C#N` (stereo not given), the growth inhibition was -22.4% (inactive).
For `Cc1cccc(Cl)c1OCC(=O)Nc1ccccc1`, the growth inhibition was 0.8% (inactive).
For the molecule `CN(C)c1nc(OC2C(C3COC(C)(C)O3)OC3OC(C)(C)OC32)nc(N(C)C)n1` (stereo not given), the growth inhibition is 26% (inactive).
On to `O=C(CCCCCCC(=O)C[N+]12CCC(CC1)C(O)C2)C[N+]12CCC(CC1)C(O)C2` (stereo not given), for which the growth inhibition was 0.5% (inactive).
As for `O=c1c2ccccc2c(=O)c2c1ccc1[nH]c3ccccc3sc12`, the growth inhibition was -20.1% (inactive).
For the molecule `Cc1ccc(S(=O)(=O)NC(=O)NC23CC4CC(CC(F)(C4)C2)C3)cc1`, the growth inhibition is 9.5% (inactive).
Take `Cc1[nH]c(=O)nc(CC(O)(c2ccccc2)c2ccccc2)c1-c1ccccc1`: the growth inhibition was 14.2% (inactive).
In the case of `CC(C)C(Nc1ncnc2nc[nH]c12)C(=O)O` (stereo not given), the growth inhibition was -35.2% (inactive).
